# In PubChem BioAssay AID1159580 (chemical genetic matrix, 2015):
# Out of some 5,500 compounds screened, about 2,000 (36%) were called active. Another 18% or so got no clear call; they are omitted. The list shows a part of the results. Values without a mark were called inactive. Rule as the data show it: active = normalized growth mostly below about 0.91 (no sharp cut-off); inconclusive = no clear call, values can overlap the other calls; inactive = mostly above about 0.92.
# Assay: chemical genetic growth profiling, strain panel (AID 1159580);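 also: tested at 20 µM; growth read once vehicle control cultures reached saturation at 30 °C; 1 = growth at the plate median or of vehicle wells; lower values mean less growth of the strain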
# Details: growth OD
# [1] = S. cerevisiae deletion strains, locus YAL013W, strain DEP1, active compounds read low
# [2] = S. cerevisiae deletion strains, locus YBR229C, strain ROT2, active compounds read low
# [3] = S. cerevisiae deletion strains, locus YCL061C, strain MRC1, active compounds read low
# [4] = S. cerevisiae deletion strains, locus YDL101C, strain DUN1, active compounds read low
# [5] = S. cerevisiae deletion strains, locus YDR150W, strain NUM1, active compounds read low
# [6] = S. cerevisiae deletion strains, locus YEL061C, strain CIN8, active compounds read low
# [7] = S. cerevisiae deletion strains, locus YGR078C, strain PAC10, active compounds read low
# [8] = S. cerevisiae deletion strains, locus YHR030C, strain SLT2, active compounds read low
# [9] = S. cerevisiae deletion strains, locus YHR087W, strain rtc3, active compounds read low
# [10] = S. cerevisiae deletion strains, locus YJL187C, strain SWE1, active compounds read low
# [11] = S. cerevisiae deletion strains, locus YJR043C, strain POL32, active compounds read low
# [12] = S. cerevisiae deletion strains, locus YJR075W, strain HOC1, active compounds read low
# [13] = S. cerevisiae deletion strains, locus YLR039C, strain RIC1, active compounds read low
# [14] = S. cerevisiae deletion strains, locus YLR058C, strain SHM2 (second series), active compounds read low
# [15] = S. cerevisiae deletion strains, locus YLR085C, strain ARP6, active compounds read low
# [16] = S. cerevisiae deletion strains, locus YLR262C, strain YPT6, active compounds read low
# [17] = S. cerevisiae deletion strains, locus YML094W, strain GIM5, active compounds read low
# [18] = S. cerevisiae deletion strains, locus YMR219W, strain ESC1, active compounds read low
# [19] = S. cerevisiae deletion strains, locus YMR263W, strain SAP30, active compounds read low
# [20] = S. cerevisiae deletion strains, locus YNL153C, strain GIM3, active compounds read low
# [21] = S. cerevisiae deletion strains, locus YNL298W, strain CLA4 (second series), active compounds read low
# [22] = S. cerevisiae deletion strains, locus YNL322C, strain KRE1, active compounds read low
# [23] = S. cerevisiae deletion strains, locus YNR030W, strain Alg12, active compounds read low
# [24] = S. cerevisiae deletion strains, locus YPL055C, strain LGE1, active compounds read low
# [25] = S. cerevisiae deletion strains, locus YPL241C, strain CIN2, active compounds read low
# [26] = S. cerevisiae deletion strains, locus YPR135W, strain CTF4, active compounds read low
# [27] = S. cerevisiae deletion strains, locus YDL134C, strain PPH21, active compounds read low
# [28] = S. cerevisiae deletion strains, locus YKL190W, strain CNB1, active compounds read low
# [29] = S. cerevisiae strains, strain wild type, active compounds read low
smiles,measurement,setting,value
FC(F)(F)c1cc(-n2c(CCc3nc(-c4ccc(Cl)cc4)no3)n[nH]c2=S)cc(C(F)(F)F)c1,normalized growth,[1],0.996
same,normalized growth,[2],0.991
same,normalized growth,[3],0.985
same,normalized growth,[4],0.946
same,normalized growth,[5],0.867
same,normalized growth,[6],1.04
same,normalized growth,[7],0.963
same,normalized growth,"S. cerevisiae deletion strains, locus YGR229C, strain SMI1, active compounds read low",0.991
same,normalized growth,[8],0.993
same,normalized growth,[9],1.03
same,normalized growth,[10],1.01
same,normalized growth,[11],0.978
same,normalized growth,[12],0.978
same,normalized growth,[13],1.05
same,normalized growth,[14],1.01
same,normalized growth,[15],0.97
same,normalized growth,[16],1.02
same,normalized growth,[17],1.03
same,normalized growth,[18],0.994
same,normalized growth,[19],0.957
same,normalized growth,[20],0.95
same,normalized growth,[21],0.981
same,normalized growth,[22],0.989
same,normalized growth,[23],0.975
same,normalized growth,"S. cerevisiae deletion strains, locus YOL006C, strain TOP1, active compounds read low",0.994
same,normalized growth,[24],0.994
same,normalized growth,[25],0.965
same,normalized growth,[26],0.879
O=C(NCc1nc(-c2ccc(C(F)(F)F)cc2)no1)Nc1ccc(F)cc1F,normalized growth,[1],1.01
same,normalized growth,[2],0.987
same,normalized growth,[4],0.975
same,normalized growth,[27],0.857 (active)
same,normalized growth,[5],1.03
same,normalized growth,[6],0.996
same,normalized growth,[7],0.996
same,normalized growth,[8],1.07
same,normalized growth,[9],0.973
same,normalized growth,[10],0.997
same,normalized growth,[11],1
same,normalized growth,[12],0.967
same,normalized growth,[28],1.01
same,normalized growth,[13],0.981
same,normalized growth,[14],1.01
same,normalized growth,[15],1.04
same,normalized growth,[16],1.02
same,normalized growth,[17],0.968
same,normalized growth,[18],1
same,normalized growth,"S. cerevisiae deletion strains, locus YMR307W, strain GAS1, active compounds read low",0.894
same,normalized growth,[20],0.987
same,normalized growth,[21],1.03
same,normalized growth,[22],1.02
same,normalized growth,[23],0.988
same,normalized growth,[24],0.846
same,normalized growth,[25],0.966
same,normalized growth,[26],1.01
same,normalized growth,[29],1.02
O=C(O)CC(CC(=O)Nc1ccc(I)cc1F)c1ccc(C(F)(F)F)cc1 (stereo not given),normalized growth,[1],0.99
same,normalized growth,[2],0.99
same,normalized growth,[3],0.978
same,normalized growth,[4],0.985
same,normalized growth,[27],0.981
same,normalized growth,[5],0.972
same,normalized growth,[6],1
same,normalized growth,[7],1
same,normalized growth,[8],1
same,normalized growth,[9],0.981
same,normalized growth,[11],1
same,normalized growth,[12],0.943
same,normalized growth,[28],1.01
same,normalized growth,[13],1.02
same,normalized growth,[14],0.975
same,normalized growth,[15],1
same,normalized growth,[16],1.02
same,normalized growth,[17],0.989
same,normalized growth,[18],0.984
same,normalized growth,[19],0.969
same,normalized growth,"S. cerevisiae deletion strains, locus YNL128W, strain TEP1, active compounds read low",0.995
same,normalized growth,[20],1.01
same,normalized growth,[21],1.05
same,normalized growth,[22],0.973
same,normalized growth,[23],0.927
same,normalized growth,[24],0.968
same,normalized growth,[25],0.986
same,normalized growth,[26],1.03
same,normalized growth,[29],1
